Assay results: PubChem BioAssay (NCI)
About 79,000 compounds went through this panel and 15% of them were active in at least one assay; those are over-represented in the sample as a whole. Rule as the data show it: active = growth inhibition above about 70%; inactive = the rest.

Key:
[1] = NCI Yeast Anticancer Drug Screen. Data for the rad50 strain (AID 155);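 also: 0% = growth of vehicle-only cultures of the same strain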; details: S. cerevisiae rad50 strain growth inhibition; at 50.0 µM; stronger effect = higher value
Procedure, shortened: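 A DNA repair-deficient yeast mutant serves as the test organism; compound-induced growth inhibition is calculated against vehicle-treated cells.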

[2] = NCI Yeast Anticancer Drug Screen. Data for the mec2-1 strain (AID 157); details: S. cerevisiae mec2-1 strain, at 50.0 µM, stronger effect = higher value
Procedure, shortened: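 Using mec2-1 yeast: add compound, measure growth, express inhibition versus vehicle-treated cultures.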

[3] = NCI Yeast Anticancer Drug Screen. Data for the sgs1 mgt1 strain (AID 161);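 also: 0% = growth of cultures given vehicle only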; details: S. cerevisiae sgs1 mgt1 strain, at 50.0 µM, stronger effect = higher value
Procedure, shortened: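 Percent growth inhibition was derived by comparing compound-exposed mutant yeast with vehicle-exposed cultures. The strain carries alterations in DNA damage repair.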

[4] = NCI Yeast Anticancer Drug Screen. Data for the cln2 rad14 strain (AID 165);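 also: 0% = growth equal to vehicle treated cultures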; details: S. cerevisiae cln2 rad14 strain, at 50.0 µM, stronger effect = higher value
Procedure, shortened: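 Yeast strain cln2 rad14, bearing defects in cell cycle control and DNA repair, serves as the test system; values reflect growth inhibition compared with vehicle.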

[5] = NCI Yeast Anticancer Drug Screen. Data for the bub3 strain (AID 167); details: S. cerevisiae bub3 mutant strain, at 50.0 µM, stronger effect = higher value
Procedure, shortened: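 Inhibition values come from growth of compound-treated mutant yeast normalised to vehicle-treated controls.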

[6] = NCI Yeast Anticancer Drug Screen. Data for the mlh1 rad18 strain (AID 175); details: S. cerevisiae mlh1 rad18 strain growth inhibition; at 50.0 µM; stronger effect = higher value
Procedure, shortened: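 Steps: expose repair-defective yeast to compound; measure growth; express inhibition against vehicle-treated controls.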

Measured: growth inhibition

Cc1cccc(C(=O)N(C)C)c1
inactive: [1] -0.7% | [2] 1.75% | [3] -6.4% | [4] -17.8% | [5] 4% | [6] 3.75%

O=c1n(-c2ccccc2)c(=O)n2n1C1C3C4C3C2C2(F)C4C12 (configuration not stated)
inactive: [1] -6.95% | [2] 14.3% | [3] 19.9% | [4] 8.6% | [5] 7.75% | [6] 9.6%

CCN(CC)n1c(N)nc2c1c(=O)n(C)c(=O)n2C
inactive: [1] -9.05% | [2] -6.65% | [3] 2.95% | [4] -24.6% | [5] 9.65% | [6] 13.3%

O=C(N/N=C/c1ccc(Cl)cc1Cl)c1ccccc1SSc1ccccc1C(=O)N/N=C/c1ccc(Cl)cc1Cl
inactive: [1] -19.1% | [2] 1.55% | [3] -5.45% | [4] -8.1% | [5] -9.75% | [6] 19.8%

Cc1cc(C)cc(OCCC(=O)O)c1
inactive: [1] -1.4% | [2] -16.6% | [3] -10.4% | [4] 21.7% | [5] 2.95% | [6] 7.1%

CSc1nsc(SC)c1C(N)=O
inactive: [1] -0.25% | [2] -17.6% | [3] 15.3% | [4] 12.5% | [5] 16.2% | [6] -0.85%

Cc1ccc(C2(O)CCCCC2)cc1
inactive: [1] -9.8% | [2] -8.45% | [3] -32% | [4] 26.2% | [5] -8.95% | [6] 7.1%

Cc1cccc[n+]1[O-]
inactive: [1] 10.8% | [2] -8% | [3] 5.9% | [4] -13.7% | [5] 1.65% | [6] 7%

C[C@@H](O)c1nc(C(N)=O)cs1
inactive: [1] 6.15% | [2] 14.2% | [3] 15.3% | [4] -3.55% | [5] 1.35% | [6] 10.1%

Nc1nc2sc3ccccc3c(=O)n2n1
inactive: [1] -10.7% | [2] -31.9% | [3] 11.5% | [4] 19.1% | [5] -3.2% | [6] -9.85%

CCC(=O)C1(CCCN(C)C)c2ccccc2Sc2ccccc21
inactive: [1] -14.3% | [2] 2.45% | [3] -8.6% | [4] -38.1% | [5] -2.35% | [6] 4.6%

CC(=O)OC1=C(C)C2=C3OC(=O)C(C)=C3CC[C@@]2(C)[C@@H](Cl)[C@@H]1Cl
inactive: [1] 40.9% | [2] -45.9% | [3] -2.6% | [4] -5.85% | [5] -15.2% | [6] -57.9%

CC(C)=CCC/C(C)=C/Cn1c(=O)cc[nH]c1=O
inactive: [1] 10.7% | [2] -6.9% | [3] -15.8% | [4] -107% | [5] 2.15% | [6] -0.1%

c1ccc2sc(SCSc3nc4ccccc4s3)nc2c1
inactive: [1] 2.65% | [2] -31.9% | [3] -18.1% | [4] -13.7% | [5] -1.05% | [6] -30.9%

COc1ccc(C2NC(C(=O)O)Cc3c2[nH]c2ccccc32)cc1OC (configuration not stated)
inactive: [1] -12.2% | [2] -5.6% | [3] -14.8% | [4] -12.9% | [5] -4.3% | [6] -22%

COc1ccc(CCNC(=S)N/C=C(\C#N)S(=O)(=O)c2ccc(C)cc2)cc1OC
inactive: [1] 6% | [2] -0.6% | [3] 4.55% | [4] 3.45% | [5] -19.8% | [6] -11.6%

CCOC(=O)Cc1nc2sc(C)c(-c3ccccc3)c2c(=O)[nH]1
inactive: [1] 32.4% | [2] 19.6% | [3] 27.5% | [4] 3.35% | [5] 17.2% | [6] 31.4%

COC1=CC(=O)OC(c2ccccc2)(c2ccccc2)C1
inactive: [1] -3.6% | [2] -15.1% | [3] 8.8% | [4] 13% | [5] 13.6% | [6] -3.65%

N#CC(NC(=O)NCCCl)c1ccccc1 (configuration not stated)
inactive: [1] -8.8% | [2] -12.2% | [3] -1.4% | [4] -41.1% | [5] 11.4% | [6] 2.6%

O=C1CCCC(=O)C1=Cc1c[nH]c2ccccc12
inactive: [1] 4.3% | [2] 2% | [3] -4.35% | [4] -43% | [5] -16.1% | [6] 15.1%

C/C(=C\C(=N\Nc1nc(C)cc(=O)[nH]1)c1ccccc1)c1ccccc1
inactive: [1] 12.4% | [2] -11.4% | [3] -8.75% | [4] 3.45% | [5] 6.8% | [6] -2.2%

COC(=O)C1CN=CN1CCc1ccccc1 (configuration not stated)
inactive: [1] -2.05% | [2] -10.6% | [3] 5.25% | [4] 12.4% | [5] 2.5% | [6] 45.8%

CSc1cc(=O)[nH]c(=O)[nH]1
inactive: [1] 16.9% | [2] 3.1% | [3] 4.2% | [4] 22.4% | [5] 3.8% | [6] 10.8%

COc1cc(CO)c(CO)cc1OC
inactive: [1] -5.05% | [2] -3.2% | [3] -5.65% | [4] -10.8% | [5] 4% | [6] -8.95%

CN1C(=O)N(C)C(N2CCCC2)c2c1nc1ccccn1c2=O (configuration not stated)
inactive: [1] -11.7% | [2] -30.8% | [3] -41.8% | [4] 5.15% | [5] -5% | [6] -29.4%

Cc1ccc([N+](=O)[O-])cc1NC(=O)C(=O)Cc1cc(=O)oc2cc(O)ccc12
inactive: [1] -4.85% | [2] -22.9% | [3] -28.3% | [4] 23.9% | [5] -16.1% | [6] -6.25%

Nc1ccccc1Br
inactive: [1] 29.6% | [2] 34.5% | [3] 21.4% | [4] -31% | [5] 12.2% | [6] 20.6%

CC(=O)/C=C/C1=C(C)CCCC1(C)C (tested in a mixture with another compound)
inactive: [1] 19.7% | [2] 1% | [3] 9.2% | [4] -3.25% | [5] 24.3% | [6] 5.7%

Cc1cc(N)cc(C)n1
inactive: [1] 22.9% | [2] 28.6% | [3] -14.8% | [4] 0.7% | [5] 11.7% | [6] 11.7%

C/C(=N\NC(=S)N1CC2CCC(CC2)C1)c1cccc(C)n1
inactive: [1] 22.1% | [2] -1.45% | [3] 18.8% | [4] 8.85% | [5] 18.4% | [6] 13.8%

C/C(N)=N/C(=O)OCCOC(=O)/N=C(\C)N
inactive: [1] -2.25% | [2] 8.3% | [3] -9.35% | [4] -5.3% | [5] 15% | [6] 1.9%

COc1ccc(C2(O)c3ccccc3C(=O)c3ccc(OC)cc32)cc1 (configuration not stated)
inactive: [1] -3.15% | [2] -10.6% | [3] 4.15% | [4] 14.8% | [5] -11.1% | [6] -10.5%

Cn1ncc2c(=O)[nH]c(NN)nc21
inactive: [1] -8.35% | [2] -4.45% | [3] -4.8% | [4] -17.8% | [5] -0.95% | [6] -1.95%

Cc1cc(N2CCOCC2)nc2ccc(Cc3ccc4nc(N5CCOCC5)cc(C)c4c3)cc12
inactive: [1] 13.5% | [2] -10.2% | [3] -32.2% | [4] -24.2% | [5] -4.65% | [6] -4.4%

Cc1cc(N=Nc2ccc(C(=O)O)cc2)c(N)cc1N
inactive: [1] -34.5% | [2] -5.55% | [3] -7.1% | [4] -21.4% | [5] 9.7% | [6] -7.5%

OCCOc1ccc(Cl)cc1Cl
inactive: [1] -6% | [2] -32% | [3] -18.2% | [4] -2.85% | [5] -0.8% | [6] 9.05%

CNCC(C(=O)C(CNC)c1ccccc1)c1ccccc1 (configuration not stated)
inactive: [1] -1.15% | [2] -6.45% | [3] 11.4% | [4] 7.6% | [5] 4% | [6] 21.9%

COC(OC)c1cccc2c1C(=O)CCC1(O)c3ccccc3C1C2 (configuration not stated)
inactive: [1] -8.55% | [2] -6.65% | [3] -38.9% | [4] -0.4% | [5] -30.1% | [6] -30.9%

O=C1c2ccccc2C(=O)c2c1oc1c2ccc2ccccc21
inactive: [1] -8.15% | [2] 7% | [3] -4.35% | [4] -16.1% | [5] -5.25% | [6] 8.5%

CCCc1cc(=O)oc2c(C=O)c(O)cc(O)c12
inactive: [1] 37.9% | [2] 24.7% | [3] 20.6% | [4] 9.6% | [5] 19.7% | [6] 46.5%

CC(=O)Cc1ccc(Cl)cc1[N+](=O)[O-]
inactive: [1] -14.8% | [2] 5.95% | [3] -8.5% | [4] -24.3% | [5] -9.7% | [6] 1.9%

CC(=O)NC1C(=O)N(c2ccccc2)N=C1C (configuration not stated)
inactive: [1] 15.6% | [2] -6.05% | [3] -0.7% | [4] 22.6% | [5] -6.5% | [6] 9.85%
